# Shown are actives, neighbours in structure and some others; about 1.8% of the full set was active somewhere.
# GLP-1R inv ag: GLP-1 receptor (human) inverse agonism; Potency, µM (titrated, usually from 38.3 µM), usual class: inhibitors; P43220; hit rate 1.6% among 410,000; HEK293 GLP-1R CRE-luciferase, luminescence, 24 h; GLP-1R form is constitutively active; note: nearly all actives have a fitted effect of over 55% in size
#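 Stable HEK293 clone (constitutively active GLP-1R + cAMP-response luciferase); 200 cells/uL plated, 12 h pre-culture, compound 24 hr, 37 deg C/5% CO2; detection reagent 12 min RT; luminescence.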
# GLP-1R agonist: activates the human GLP-1 receptor | HEK293 GLP-1R CRE-luciferase, luminescence, 4-6 h; cells express a hypersensitive GLP-1R form | hit rate 0.007% among 380,000 | Potency, µM (doses to about 45.6 µM), hits mostly activators | P43220
# HEK293 tox: cytotoxicity counter-screen for GLP-1 receptor inverse agonists | hit rate 0.13% among 410,000 | Potency, µM (doses to about 38.3 µM), usual class: inhibitors | HEK293 cAMP-luciferase reporter cells, luminescence, 24 h;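 note: loss of luciferase light is scored as toxicity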
#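 1536-well qHTS counterscreen of the MLSMR; 200 cells/uL, 12 h pre-incubation, 23 nL cpd, 24 h at 37 deg C 5% CO2, luciferase detection reagent, 12 min RT, luminescence. Inhibition = undesired.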
# TSHR antag: antagonists of human thyroid stimulating hormone receptor; P16473; TSHR-expressing cells, TSH-stimulated cAMP HTRF, 2 h; active compounds read low; activity change, negative = inhibition, % at 11.5 µM; hit rate 0.2% among 330,000;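 active = activity change below a set negative limit, meaning inhibition stronger than a set level, cut at about -70% in these data; inconclusive = activity change between two set negative limits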
# Target sequence (P16473 whole entry, looked up): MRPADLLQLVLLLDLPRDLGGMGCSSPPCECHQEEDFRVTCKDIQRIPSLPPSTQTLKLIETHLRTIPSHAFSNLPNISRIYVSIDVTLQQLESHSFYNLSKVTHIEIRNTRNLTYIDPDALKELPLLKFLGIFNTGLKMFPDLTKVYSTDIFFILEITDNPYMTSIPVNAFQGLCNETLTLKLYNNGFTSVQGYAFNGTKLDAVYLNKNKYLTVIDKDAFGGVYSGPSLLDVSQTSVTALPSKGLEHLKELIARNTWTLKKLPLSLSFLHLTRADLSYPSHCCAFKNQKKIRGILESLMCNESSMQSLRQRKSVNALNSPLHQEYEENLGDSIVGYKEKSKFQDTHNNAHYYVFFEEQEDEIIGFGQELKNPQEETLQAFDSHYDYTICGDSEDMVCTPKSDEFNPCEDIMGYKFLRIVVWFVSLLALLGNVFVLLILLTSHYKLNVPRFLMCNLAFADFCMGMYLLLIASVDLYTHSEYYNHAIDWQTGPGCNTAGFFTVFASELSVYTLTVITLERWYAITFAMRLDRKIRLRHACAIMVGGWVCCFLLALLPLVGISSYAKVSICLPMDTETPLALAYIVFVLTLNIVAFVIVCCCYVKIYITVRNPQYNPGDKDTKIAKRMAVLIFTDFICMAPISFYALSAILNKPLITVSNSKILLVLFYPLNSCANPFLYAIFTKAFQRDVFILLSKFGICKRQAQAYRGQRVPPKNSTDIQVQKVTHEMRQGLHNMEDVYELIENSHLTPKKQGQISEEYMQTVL
#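 Competitive HTRF cAMP read-out (cryptate anti-cAMP antibody, cAMP-d2; 30 min, room temperature) in freshly harvested TSHR cells. Compounds added before TSH at EC80 (4nM final), followed by 2 hours' incubation at 37 deg C.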
# PTHR1 agonist: agonists of human PTHR1 parathyroid hormone receptor; hit rate 0.075% among 410,000; Potency, µM (highest dose often 115 µM), actives largely listed as activators; HEK293 GP2 PTHR1 cells, GloSensor cAMP luminescence, 1 h; note: nearly all actives have a fitted effect of over 55% in size
#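 HEK-293-derived GP2 cells expressing PTHR1 and a GloSensor cAMP reporter, 3,000/well, plated overnight, given luciferin plus IBMX (each 0.5 mM as added) for 1 h at 37 °C, then compound for 1 h at 37 °C. Luminescence was read after 15 min at room temperature.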
# Hits are given with their value; i = inactive; ? = inconclusive; nt = no result shown. Unless noted, calls come from the whole dose curve; as a rule, active = well fitted curve in the direction sought with a large enough effect; inconclusive = small, poorly fitted or top-dose-only effect, or another doubt; inactive = no such curve, though single readings can be large; an effect the other way counts as inactive or inconclusive.
SMILES,GLP-1R inv ag,GLP-1R agonist,HEK293 tox,TSHR antag,PTHR1 agonist
CC(C)(CO)Cc1cc(C(C)(C)C)c(O)c(C(C)(C)C)c1,7.1µM,?,i,i,i
Cc1ccc(S(=O)(=O)Nc2ccc(NC(=O)Nc3ccc(F)cc3F)cc2)cc1,5.6µM,i,i,i,i
CCOC(=O)N1CCC(NC(=S)Nc2ccc3nc(N4CCN(CC)CC4)cc(C)c3c2)CC1,8.91µM,i,?,i,i
Cc1nc(S(=O)(=O)N(C)c2ccccc2)c(C#N)c(C)c1Cl,5.6µM,i,i,i,i
CN1C(=O)/C(=C/c2ccccc2OCc2cccc(F)c2)N(C)C1=S,5.6µM,i,i,i,i
CCOc1ccc(Nc2nc(NCC3CCCO3)c3ccccc3n2)cc1 (centres undefined),3.55µM,i,?,i,i
COc1ccc(NC(=O)C2CCN(c3cc(C)nc(-c4ccccc4)n3)CC2)cc1,?,i,?,i,i
Cc1ccc2c(c1)N(C(=O)NCc1ccccc1)CCO2,i,nt,i,nt,i
O=C(CCN1C(=O)C2C3C=CC(C3)C2C1=O)N1CCN(c2ccccn2)CC1 (centres undefined),i,i,i,i,i
COc1ccc(Br)cc1S(=O)(=O)N1CCCC1,i,i,i,i,i
CCN(CC)CCN1C(=O)c2ccccc2NC1c1ccc(Br)cc1 (centres undefined),10µM,i,i,i,i
COc1ccc2[nH]c3c(c2c1)CCN1C(=O)C(CC(=O)NCC24CC5CC(CC(C5)C2)C4)C[C@H](C(=O)N2CCOCC2)[C@@]31C (some centres undefined),?,i,i,i,i
Cc1cccc(NC(=O)CSc2nc3ccccc3nc2N2CC(C)OC(C)C2)c1 (centres undefined),?,i,i,i,i
CC(=O)c1c(-c2ccccc2)c2cc(Cl)ccc2[nH]c1=O,i,i,i,i,i
CCOC(=O)C(CCCOc1ccc(C(C)CC)cc1)C(=O)OCC (centres undefined),10µM,i,i,i,i
Cc1cc2oc3c(c(=O)c2cc1C)C(c1ccc(C(C)C)cc1)N(c1nc(C)c(C)s1)C3=O (centres undefined),i,nt,i,nt,i
COC(=O)C1=C(C)NC(C)=C(C(=O)O[C@H]2CCN(Cc3ccccc3)C2)C1c1cccc([N+](=O)[O-])c1 (some centres undefined),nt,i,nt,nt,nt
CN(CC(=O)Nc1ccc(F)cc1)C(=O)COc1ccc(C(=O)c2ccccc2)cc1,10µM,i,i,i,i
Cc1ccccc1NC(=S)NC(=O)c1cc(-c2ccccc2)nc2ccccc12,7.9µM,i,i,i,i
O=C(/C=C/c1ccc2c(c1)OCO2)NCCSCc1ccc(Cl)cc1,5µM,i,i,i,i
CN(C)CCOC1c2ccccc2CCc2ccc3ccccc3c21 (centres undefined),5.62µM,i,?,nt,i
O=C(Oc1cccc2cccnc12)c1cccc(N2C(=O)C3C4CCC(C4)C3C2=O)c1 (centres undefined),2.8µM,i,2.5µM,i,i
C(=N\Nc1ccc2ccccc2n1)/c1ccc2c(c1)OCCO2,i,i,i,i,i
CN(C(=O)Cn1nnc(-c2ccc(S(C)(=O)=O)cc2)n1)c1ccccc1,i,i,i,nt,i
Cc1c(NC(=O)c2nc3ccccc3nc2N2CCCCC2)cccc1[N+](=O)[O-],i,i,i,nt,i
SMILES,GLP-1R inv ag,GLP-1R agonist,HEK293 tox,TSHR antag,PTHR1 agonist
Cc1cccc(C2=NN(c3ccccc3)[C@@H](C(=O)N3CCOC3=O)[C@@H]2c2ccc(Cl)cc2)c1,?,i,i,i,i
CCOc1ccc(Nc2c(S(=O)(=O)c3ccccc3)cnc3ccc(CC)cc23)cc1,?,nt,i,nt,i
CC(OCCN1CCCC1)(c1ccc(F)cc1)c1ccc(F)cc1,10µM,i,?,i,i
O=C1C2C3CCCC3=C3CCCC3C2C(=O)N1c1cccc(Cl)c1 (centres undefined),3.5µM,i,i,i,i
NC(=O)c1cc(S(=O)(=O)NCc2cccs2)cs1,i,i,i,i,i
CCOc1cc(C(=O)Nc2ccc3nc(Nc4cccc(Cl)c4)cc(C)c3c2)cc(OCC)c1OCC,5.6µM,i,i,nt,i
COc1ccc(NC(=O)CCOc2ccc(C)cc2)cc1S(=O)(=O)N1CCCCC1,7.1µM,i,i,i,i
CC(C)c1cc(-c2cc(C(=O)NCc3ccccc3)on2)nc(NC2CCCC2)n1,i,i,i,i,i
CCC(C)(C)n1nnnc1C(c1ccccc1)N1CCN(Cc2ccccc2)CC1 (centres undefined),i,i,i,i,i
CCn1cc2nc(SCc3cccc(C(F)(F)F)c3)n(CCc3ccccc3)c(=O)c2n1,?,nt,i,nt,i
O=C(OCc1cn([C@H]2CN(C(=O)C3CCCCC3)[C@@H](c3ccc(Cl)cc3)C[C@@H]2O)nn1)c1ccccc1,11µM,i,i,nt,i
Cc1nc2sccn2c(=O)c1S(=O)(=O)NCc1ccc(F)cc1,i,nt,i,nt,i
O=S(Cc1cc(Oc2ccccc2)nc(-c2ccccc2)n1)c1ccccc1 (centres undefined),10µM,i,i,i,i
Cc1ccccc1C(=O)NC(=S)Nc1ccc(S(=O)(=O)N(C)c2ccccc2)cc1,8.9µM,i,i,i,i
COc1ccc(N2CCN(C(=O)c3cc4cc5ccc(Cl)cc5nc4o3)CC2)cc1,i,i,i,nt,i
O=C(NCCCN1CCCCCC1)c1ccc2c(c1)sc1nc(-c3ccccc3)cn12,?,nt,?,nt,i
COc1ccc(NC(=O)CCC(=O)c2cccs2)cc1S(=O)(=O)Nc1ccc(Cl)cc1,?,i,?,i,i
NCCSc1c(-c2ccc(F)cc2)[nH]c2ccccc12,10µM,i,i,i,i
O=C(C[C@H]1C(=O)N(CCc2ccccc2)C[C@@H]1Cc1ccccc1)Nc1ccccc1,i,i,i,i,i
O=C1[C@@H]2Cc3c([nH]c4ccccc34)C(c3ccccc3)N2C(=O)CN1C1CCN(Cc2ccccc2)CC1 (some centres undefined),2.24µM,i,?,i,i
Cn1cnnc1Sc1ccc(C(F)(F)F)cc1[N+](=O)[O-],6.31µM,i,i,i,i
CCOc1cc(N2CCOCC2)c(OCC)cc1NC(=O)CC12CC3CC(CC(C3)C1)C2,1µM,i,i,i,i
COC(=O)c1ccc(/C=N/OCC(=O)NC2CCCCCCC2)cc1,13µM,i,i,i,i
COc1cccc(CN(C)CC(=O)Nc2cc(S(=O)(=O)N3CCCC3)ccc2Cl)c1OC,7.94µM,i,i,i,i
COc1cccc(CNC(=O)CN2C(=O)CSc3ccc(S(=O)(=O)N4CCOCC4)cc32)c1,i,i,i,-140,i
SMILES,GLP-1R inv ag,GLP-1R agonist,HEK293 tox,TSHR antag,PTHR1 agonist
COc1ccc(C(=O)c2cn(Cc3ccc(C)cc3)c3cc4c(cc3c2=O)OCO4)cc1,i,nt,i,nt,i
O=C(N/N=C/c1ccccn1)c1cc(-c2ccccc2)nc2ccccc12,?,i,5µM,i,i
COc1ccc(C(OCC(O)CNC(C)c2ccccc2)c2ccc(OC)cc2)cc1 (centres undefined),10µM,i,?,i,i
Cc1ccc(Cl)cc1-n1c(=O)cc(N2CCN(c3ccccc3)CC2)[nH]c1=O,i,nt,i,nt,i
c1ccc(OCCOCCN2CCN(C(c3ccccc3)c3ccccc3)CC2)cc1,7.1µM,i,?,i,i
Cc1ccc2onc(CC(=O)N3CCN(c4cccc(Cl)c4)CC3)c2c1,?,nt,i,nt,i

# Source: PubChem BioAssay
